According to PubChem BioAssay (Tox21):
“And” between values parts separate entries of the source, which are not always exact repeats. Identical values can stand only once. Inconclusive results are not listed. More than one record can exist for a structure, and the calls need not agree. The source made the active and inactive calls. Unless noted, the call rests on the fitted dose curve; in most records, active means well fitted curve in the direction sought with a large enough effect in the repeat runs; inconclusive means weak or mixed curves; inactive means no such curve, though single readings can be large; an effect the other way counts as inactive or inconclusive.

Key:
[1] = molecular target: Estrogen receptor beta (Homo sapiens) (UniProt Q92731); experiment: qHTS assay to identify small molecule antagonists of the estrogen receptor beta (ER-beta) signaling pathway (AID 1259378; active means well fitted inhibition curve with a large enough effect in the signal ratio in the repeat runs, not every such curve was filed as active; the % refers to the signal ratio; further: potency means the concentration at half of the fitted maximal effect)
Estrogen receptor beta (Homo sapiens), sequence (Q92731 whole entry, looked up): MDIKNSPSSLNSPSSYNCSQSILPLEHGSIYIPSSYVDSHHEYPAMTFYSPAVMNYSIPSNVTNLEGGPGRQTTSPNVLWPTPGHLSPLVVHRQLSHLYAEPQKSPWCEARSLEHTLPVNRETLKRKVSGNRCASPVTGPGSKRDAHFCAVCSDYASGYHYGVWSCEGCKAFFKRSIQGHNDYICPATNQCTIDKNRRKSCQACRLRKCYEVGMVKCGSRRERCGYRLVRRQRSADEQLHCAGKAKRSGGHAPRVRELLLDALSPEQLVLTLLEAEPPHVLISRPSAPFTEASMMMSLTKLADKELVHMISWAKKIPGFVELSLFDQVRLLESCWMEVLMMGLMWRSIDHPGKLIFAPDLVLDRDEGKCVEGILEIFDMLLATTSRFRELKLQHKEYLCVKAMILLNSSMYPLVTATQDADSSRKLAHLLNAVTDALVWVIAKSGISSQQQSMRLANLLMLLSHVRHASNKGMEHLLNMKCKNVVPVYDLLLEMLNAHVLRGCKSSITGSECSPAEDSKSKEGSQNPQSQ
How it was run: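 Antagonist mode: compounds added to beta-lactamase reporter HEK293T ER-beta-UAS cells stimulated with E2 (1nM final), 16 hr at 37C. LiveBLAzer B/G FRET substrate, 2 hours room temperature, fluorescence read-out.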

[2] = qHTS assay to identify small molecule agonists of the androgen receptor (AR) signaling pathway in the presence of an antagonist - cell viability counter screen (AID 1259379); further: nearly all actives have a fitted effect of over 25% in size; further: potency means the concentration at half of the fitted maximal effect
How it was run: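 Seed MDA-kb2 at 3,000 cells/well; incubate 5 hr, 37C, 0% CO2. Add nilutamide to 3.0uM final, then pin compounds at 15 concentrations. Incubate 16 hr. Add CellTiter-Fluor at 15 hr, read fluorescence after 1 hr.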

[3] = qHTS assay to identify small molecule agonists of the estrogen receptor beta (ER-beta) signaling pathway - cell viability counter screen (AID 1259380); further: nearly all actives have a fitted effect of over 30% in size
How it was run: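 CellTiter-Glo read, 30 min RT, same wells as bla assay; cells ER-beta-UAS-bla HEK293T; 16 hr compound, 37C; medium 2% charcoal-stripped FBS.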

[4] = qHTS assay to identify small molecule antagonists of the estrogen receptor beta (ER-beta) signaling pathway - cell viability counter screen (AID 1259382); further: nearly all actives have a fitted effect of over 55% in size; further: potency means the concentration at half of the fitted maximal effect
How it was run: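 In this multiplexed counter screen, cells were seeded at 2,000 per well in medium with 2% charcoal-stripped FBS and incubated 6 hr before compound and 1nM final E2 were added. Sixteen hours later, ATP-based luminescence reported viability.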

[5] = molecular target: Estrogen receptor (Homo sapiens) (UniProt P03372); experiment: qHTS assay to identify small molecule agonists of the estrogen receptor alpha (ER-alpha) signaling pathway in the presence of an antagonist (AID 1259383; calls by dose curve; further: nearly all actives have a fitted effect of over 15% in size; further: potency means the concentration at half of the fitted maximal effect; on activation: top concentration of the series differs between compounds)
Estrogen receptor (Homo sapiens), sequence (P03372 whole entry, looked up): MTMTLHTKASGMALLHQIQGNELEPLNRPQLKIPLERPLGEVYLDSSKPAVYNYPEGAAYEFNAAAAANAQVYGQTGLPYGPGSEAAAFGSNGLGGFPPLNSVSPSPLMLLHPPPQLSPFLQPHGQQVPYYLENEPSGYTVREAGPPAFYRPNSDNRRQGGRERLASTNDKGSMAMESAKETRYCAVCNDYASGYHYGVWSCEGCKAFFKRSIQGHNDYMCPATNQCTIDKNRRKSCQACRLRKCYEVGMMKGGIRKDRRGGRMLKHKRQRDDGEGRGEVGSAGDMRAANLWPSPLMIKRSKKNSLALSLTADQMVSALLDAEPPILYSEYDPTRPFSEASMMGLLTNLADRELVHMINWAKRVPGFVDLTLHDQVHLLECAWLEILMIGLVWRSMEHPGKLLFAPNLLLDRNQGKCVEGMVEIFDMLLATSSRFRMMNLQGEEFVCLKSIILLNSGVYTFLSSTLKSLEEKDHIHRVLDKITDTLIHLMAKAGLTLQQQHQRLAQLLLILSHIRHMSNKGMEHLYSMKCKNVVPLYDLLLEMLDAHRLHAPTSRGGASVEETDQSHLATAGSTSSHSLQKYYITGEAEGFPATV
How it was run: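 Stably transfected VM7Luc4E2 reporter cells, kept 5 days in charcoal-stripped serum, received ICI-182,780 at 10.0nM final before compound addition. Following 22hr incubation at 37C and 5% CO2, luciferase signal was read by luminescence.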

[6] = qHTS assay to identify small molecule agonists of the estrogen receptor alpha (ER-alpha) signaling pathway in the presence of an antagonist - cell viability counter screen (AID 1259386);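 further: cells exposed to compounds for 22 h at 37 °C before the viability read; nearly all actives have a fitted effect of over 30% in size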; further: potency means the concentration at half of the fitted maximal effect
How it was run: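 Viability counter screen using VM7Luc4E2 (full-length ER-alpha, four ERE-luciferase). The cells were treated with compounds alongside ICI-182,780 10.0nM for 22hr, and live-cell protease fluorescence was quantified with CellTiter-Fluor.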

[7] = molecular target: Progesterone receptor (Homo sapiens) (UniProt P06401); experiment: qHTS assay to identify small molecule agonists of the progesterone receptor (PR) signaling pathway (AID 1346784; calls by dose curve; further: nearly all actives have a fitted effect of over 30% in size)
Progesterone receptor (Homo sapiens), sequence (P06401 whole entry, looked up): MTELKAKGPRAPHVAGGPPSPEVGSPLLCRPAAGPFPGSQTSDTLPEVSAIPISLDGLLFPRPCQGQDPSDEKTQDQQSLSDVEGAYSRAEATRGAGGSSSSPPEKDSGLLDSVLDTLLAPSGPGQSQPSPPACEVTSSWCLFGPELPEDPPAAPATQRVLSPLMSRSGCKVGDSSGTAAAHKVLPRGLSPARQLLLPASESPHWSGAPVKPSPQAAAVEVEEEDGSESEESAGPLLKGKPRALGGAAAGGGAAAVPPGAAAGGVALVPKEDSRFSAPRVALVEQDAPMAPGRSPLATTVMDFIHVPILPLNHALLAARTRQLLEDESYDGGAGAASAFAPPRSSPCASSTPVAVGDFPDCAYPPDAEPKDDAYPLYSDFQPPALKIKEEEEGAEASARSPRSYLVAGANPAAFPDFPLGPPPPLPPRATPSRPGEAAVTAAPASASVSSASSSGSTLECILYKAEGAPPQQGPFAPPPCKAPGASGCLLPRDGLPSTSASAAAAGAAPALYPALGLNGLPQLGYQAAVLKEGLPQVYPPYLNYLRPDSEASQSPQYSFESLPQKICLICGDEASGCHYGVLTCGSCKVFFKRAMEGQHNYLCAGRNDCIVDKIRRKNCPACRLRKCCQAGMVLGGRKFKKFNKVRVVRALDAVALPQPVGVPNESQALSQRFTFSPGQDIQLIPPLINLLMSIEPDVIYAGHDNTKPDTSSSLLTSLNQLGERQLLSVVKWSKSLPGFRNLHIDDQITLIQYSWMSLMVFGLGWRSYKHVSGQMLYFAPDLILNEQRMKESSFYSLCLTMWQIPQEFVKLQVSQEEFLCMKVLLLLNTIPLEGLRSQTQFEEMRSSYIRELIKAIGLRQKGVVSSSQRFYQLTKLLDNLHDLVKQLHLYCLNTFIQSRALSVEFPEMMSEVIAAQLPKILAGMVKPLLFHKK
How it was run: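 Beta-lactamase reporter read-out: after 16 hr compound treatment at 37C and a further 2 hr at room temperature with LiveBLAzer B/G FRET substrate, fluorescence was measured in PR-UAS-bla HEK 293T cells grown in 2% charcoal-stripped serum.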

[8] = molecular target: Progesterone receptor (Homo sapiens) (UniProt P06401); experiment: qHTS assay to identify small molecule antagonists of the progesterone receptor (PR) signaling pathway (AID 1346795; active means well fitted inhibition curve with a large enough effect in the signal ratio in the repeat runs, not every such curve was filed as active; the % refers to the signal ratio; further: potency means the concentration at half of the fitted maximal effect)
How it was run: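 Read-out is fluorescence from the LiveBLAzer B/G FRET substrate, cleaved by a UAS-controlled beta-lactamase in PR-UAS-bla HEK293T cells after 16 hr exposure to compound plus 1 nM promegestone (final), followed by 2 hr at room temperature.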

[9] = qHTS assay to identify small molecule antagonists of the progesterone receptor (PR) signaling pathway - cell viability counter screen (AID 1346798);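 further: HEK293T PR-UAS-bla cells stimulated with the agonist R5020; series mostly up to about 92 µM; nearly all actives have a fitted effect of over 50% in size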
How it was run: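 HEK293T PR-UAS-bla, 2% charcoal-stripped FBS; 4 hr pre-plate; cpd + R5020, 16 h 37C; LiveBLAzer read first; then CellTiter-Glo 30 min RT, luminescence.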

[10] = qHTS assay to identify small molecule agonists of the progesterone receptor (PR) signaling pathway - cell viability counter screen (AID 1346799; calls by dose curve; further: nearly all actives have a fitted effect of over 45% in size; further: potency means the concentration at half of the fitted maximal effect)
How it was run: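 Luminescence from CellTiter-Glo, added after the beta-lactamase FRET read in the same wells, gave cytotoxicity in PR-UAS-bla HEK293T cells treated with compounds for 16 hr at 37C.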

[11] = qHTS assay to identify small molecule antagonists of the TGF-beta/Smad signaling pathway - cell viability counter screen (AID 1346824); further: nearly all actives have a fitted effect of over 50% in size
How it was run: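 Cytotoxicity counter-screen run in the same wells as the beta-lactamase Smad reporter read: CellTiter-Glo luminescence after 30 min at room temperature. HEK 293T SBE-bla cells had 5 hr compound exposure at 37 C with TGF-beta1 (0.25 ng/mL stock).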

[12] = qHTS assay to identify small molecule agonists of the TGF-beta/Smad signaling pathway - cell viability counter screen (AID 1346829); further: top concentration of the series differs between compounds; nearly all actives have a fitted effect of over 45% in size
How it was run: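 Compound-treated SBE-bla HEK 293T cells (5 hr, 37 C) were assessed for viability with CellTiter-Glo in parallel with the reporter read.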

[13] = molecular target: Thyrotropin-releasing hormone receptor (Homo sapiens) (UniProt P34981); experiment: qHTS assay to identify small molecule antagonists of the thyrotropin-releasing hormone receptor (TRHR) signaling pathway (AID 1346877; active means well fitted inhibition curve with a large enough effect in the repeat runs, not every such curve was filed as active; further: series mostly up to about 51 µM)
Thyrotropin-releasing hormone receptor (Homo sapiens), sequence (P34981 whole entry, looked up): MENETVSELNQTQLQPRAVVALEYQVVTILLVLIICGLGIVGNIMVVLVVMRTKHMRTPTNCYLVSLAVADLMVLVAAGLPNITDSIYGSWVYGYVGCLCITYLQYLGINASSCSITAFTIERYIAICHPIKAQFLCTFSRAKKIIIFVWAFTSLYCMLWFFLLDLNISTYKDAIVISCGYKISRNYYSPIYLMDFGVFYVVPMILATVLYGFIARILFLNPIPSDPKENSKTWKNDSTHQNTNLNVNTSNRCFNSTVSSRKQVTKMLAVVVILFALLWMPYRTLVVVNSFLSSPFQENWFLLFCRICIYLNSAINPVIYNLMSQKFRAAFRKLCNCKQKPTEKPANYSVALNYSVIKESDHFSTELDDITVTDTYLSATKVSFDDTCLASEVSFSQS
How it was run: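 Following an 18 h incubation at 37 °C and a 2 h calcium dye load, TRHR-HEK293 cells were exposed to compound (5 min, room temperature) and challenged with TRH, 1 nM final.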

[14] = molecular target: Thyrotropin-releasing hormone receptor (Homo sapiens) (UniProt P34981); experiment: qHTS assay to identify small molecule agonists of the thyrotropin-releasing hormone receptor (TRHR) signaling pathway (AID 1346891; calls by dose curve; further: series mostly up to about 58 µM)
How it was run: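 Intracellular calcium rise, read as fluorescence every second for 3 min, served as the agonist signal in dye-loaded HEK293 cells expressing TRHR; each compound ran at 15 concentrations in triplicate.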

[15] = Human pregnane X receptor (PXR) small molecule agonists, qHTS cell viability counter screen (AID 1346977); further: nearly all actives have a fitted effect of over 50% in size; further: potency means the concentration at half of the fitted maximal effect
How it was run: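 PXR-Luc HepG2, 2,000 cells/well, 5% charcoal-stripped FBS; 5hr settle; cpd 24hr, 37C/5% CO2; CellTiter-Fluor at 23hr, read 1hr later (fluorescence).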

[16] = Caspase-3/7 induction in HepG2 cells by small molecules, qHTS assay (AID 1346978); further: nearly all actives have a fitted effect of over 15% in size; further: potency means the concentration at half of the fitted maximal effect
How it was run: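 Caspase-3/7 induction was measured by Caspase-Glo 3/7 luminescence (30 min, room temperature) after a 17 hr compound exposure of wild-type HepG2 cells seeded at 2,000 per well and pre-incubated 5 hr.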

[17] = qHTS assay to identify small molecule agonists or antagonists of the thyroid stimulating hormone receptor (TSHR) signaling pathway - wild type cell line counter screen (AID 1259384; calls by dose curve)
How it was run: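 Counter screen in untransfected Hek293: compounds (15-point titration, triplicate) plus phosphodiesterase inhibitor Ro20-1724 added after 18 h plating; 30 min RT. Intracellular cAMP via competitive d2/cryptate immunoassay, 1 h incubation.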

[18] = molecular target: Thyrotropin receptor (Homo sapiens) (UniProt P16473); experiment: qHTS assay to identify small molecule antagonists of the thyroid stimulating hormone receptor (TSHR) signaling pathway (AID 1259385; calls by dose curve; further: nearly all actives have a fitted effect of over 20% in size)
Thyrotropin receptor (Homo sapiens), sequence (P16473 whole entry, looked up): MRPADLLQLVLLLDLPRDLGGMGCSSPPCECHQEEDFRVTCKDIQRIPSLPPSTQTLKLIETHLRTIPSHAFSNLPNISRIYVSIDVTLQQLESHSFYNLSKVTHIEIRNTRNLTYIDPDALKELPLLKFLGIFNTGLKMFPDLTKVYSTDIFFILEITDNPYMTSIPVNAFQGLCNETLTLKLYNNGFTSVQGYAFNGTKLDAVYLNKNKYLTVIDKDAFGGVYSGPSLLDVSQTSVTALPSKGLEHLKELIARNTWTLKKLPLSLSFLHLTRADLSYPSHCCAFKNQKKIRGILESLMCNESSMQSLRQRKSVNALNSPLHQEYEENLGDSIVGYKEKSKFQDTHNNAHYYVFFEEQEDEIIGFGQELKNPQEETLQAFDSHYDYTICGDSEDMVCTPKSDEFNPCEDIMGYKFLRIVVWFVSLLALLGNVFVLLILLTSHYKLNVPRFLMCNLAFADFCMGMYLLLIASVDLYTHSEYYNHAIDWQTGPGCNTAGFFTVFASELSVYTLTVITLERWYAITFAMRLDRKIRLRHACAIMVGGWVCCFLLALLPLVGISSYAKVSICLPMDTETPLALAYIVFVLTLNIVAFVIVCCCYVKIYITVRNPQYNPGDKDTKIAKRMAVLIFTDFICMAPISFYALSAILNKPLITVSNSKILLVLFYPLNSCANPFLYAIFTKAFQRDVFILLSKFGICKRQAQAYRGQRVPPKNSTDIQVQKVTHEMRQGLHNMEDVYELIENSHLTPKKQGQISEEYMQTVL
How it was run: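 Antagonist mode: compound-treated TSHR-expressing HEK293 cells were stimulated with 1.5 ng/mL TSH (final) in presence of Ro20-1724 for 30 min at RT. HTRF cAMP detection after 1 h; each compound tested at 15 concentrations, triplicate.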

[19] = qHTS assay to identify small molecule agonists of the TGF-beta/Smad signaling pathway (AID 1346859; active means well fitted activation curve with a large enough effect in the signal ratio in the repeat runs, not every such curve was filed as active; the % refers to the signal ratio; further: series mostly up to about 77 µM)
How it was run: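 SBE-bla HEK 293T, 4,000 cells/well, plated o/n; cpd in DMSO, 5 hr, 37 C/5% CO2; B/G FRET substrate 2 hr RT; ex 405, em 460/530 nm.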

[20] = molecular target: Androgen receptor (Homo sapiens) (UniProt P10275); experiment: qHTS assay to identify small molecule agonists of the androgen receptor (AR) signaling pathway in the presence of an antagonist (AID 1259381; calls by dose curve; further: nearly all actives have a fitted effect of over 15% in size)
Androgen receptor (Homo sapiens), sequence (P10275 whole entry, looked up): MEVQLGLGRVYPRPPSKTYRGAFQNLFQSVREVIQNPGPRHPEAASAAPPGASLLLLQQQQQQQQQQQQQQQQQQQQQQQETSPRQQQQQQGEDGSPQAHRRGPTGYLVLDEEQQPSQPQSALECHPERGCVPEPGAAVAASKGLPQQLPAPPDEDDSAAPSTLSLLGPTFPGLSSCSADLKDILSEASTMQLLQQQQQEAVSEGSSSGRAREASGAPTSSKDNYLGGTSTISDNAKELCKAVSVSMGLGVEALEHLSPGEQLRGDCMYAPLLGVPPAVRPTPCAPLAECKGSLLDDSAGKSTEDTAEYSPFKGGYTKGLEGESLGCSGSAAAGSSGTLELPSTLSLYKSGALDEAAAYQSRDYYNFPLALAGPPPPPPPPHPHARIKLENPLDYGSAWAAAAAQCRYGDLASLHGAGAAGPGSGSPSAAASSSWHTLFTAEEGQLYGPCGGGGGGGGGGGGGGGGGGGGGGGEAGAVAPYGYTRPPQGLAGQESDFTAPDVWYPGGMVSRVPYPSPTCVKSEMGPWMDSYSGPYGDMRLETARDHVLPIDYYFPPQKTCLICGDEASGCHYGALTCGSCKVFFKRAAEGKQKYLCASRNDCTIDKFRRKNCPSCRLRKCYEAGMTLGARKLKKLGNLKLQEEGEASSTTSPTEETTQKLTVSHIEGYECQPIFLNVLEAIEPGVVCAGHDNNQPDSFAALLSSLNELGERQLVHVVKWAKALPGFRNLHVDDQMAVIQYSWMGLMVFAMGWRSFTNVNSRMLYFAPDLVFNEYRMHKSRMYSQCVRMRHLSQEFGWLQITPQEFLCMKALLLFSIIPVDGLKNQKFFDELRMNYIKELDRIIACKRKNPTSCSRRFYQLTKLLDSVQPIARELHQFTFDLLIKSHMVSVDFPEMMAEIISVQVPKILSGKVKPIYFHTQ
How it was run: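 Test compounds at 15 concentrations were incubated for 16hr with MDA-kb2 reporter cells in presence of 3.0uM nilutamide (final). Signal: ONE-Glo luciferase luminescence.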

Measured: Potency

O=C(c1cc(O)c(O)c(O)c1)c1ccc(O)c(O)c1O
active: [2] 27.3 µM | [6] 34.3 µM and 30.6 µM | [15] 39.8 µM and 61.1 µM
not listed: [17] | [18] | [19] | [20]
inactive: all other assays above

O=S(=O)(O)CCS
not listed: [19] | [20]
inactive: all other assays above

CNC[C@H](O)[C@@H](O)[C@H](O)[C@H](O)CO
not listed: [5] | [20]
inactive: all other assays above

O=[N+]([O-])c1cccc(Cl)c1
67.4 µM (active) and inactive: [5]
not listed: [19] | [20]
inactive: all other assays above

CCC(C)C=O (stereo unspecified)
1.09 µM (active) and inactive: [5]
not listed: [6] | [20]
inactive: all other assays above

ClC1=C(Cl)C(Cl)(Cl)C(Cl)=C1Cl
active: [2] 43.3 µM
not listed: [6] | [20]
inactive: all other assays above

C[C@@H]1O[C@@H](OC[C@H]2O[C@@H](Oc3c(-c4ccc(O)c(O)c4)oc4cc(O)cc(O)c4c3=O)[C@H](O)[C@@H](O)[C@@H]2O)[C@H](O)[C@H](O)[C@H]1O
active: [6] 54.9 µM
not listed: [5]
inactive: all other assays above

Cc1cc(O)cc(C)c1Cl
not listed: [5] | [20]
inactive: all other assays above

Clc1ccc(Cl)c(Cl)c1Cl
not listed: [3] | [5] | [20]
inactive: all other assays above

CCCCCCCCCCCCOCC1CO1 (stereo unspecified)
not listed: [3] | [19] | [20]
inactive: all other assays above

CCCCOCCOCCOC(=O)CCCCC(=O)OCCOCCOCCCC
not listed: [3] | [6] | [20]
inactive: all other assays above

C=C(C)C(=O)OCCCCCCCCCCCC
not listed: [3] | [8] | [20]
inactive: all other assays above

Cc1ccc(N)c(S(=O)(=O)O)c1
not listed: [3] | [5] | [6] | [8] | [20]
inactive: all other assays above

CCCCC(CC)COC(C)=O (stereo unspecified)
not listed: [3] | [5] | [8] | [19] | [20]
inactive: all other assays above

NCc1cccc(CN)c1
not listed: [2] | [6] | [20]
inactive: all other assays above

Nc1c(S(=O)(=O)O)cc(Br)c2c1C(=O)c1ccccc1C2=O
active: [2] 27.3 µM | [6] 30.6 µM | [15] 31.3 µM and 27.3 µM
not listed: [3] | [14] | [20]
inactive: all other assays above

CN(C)c1ccc(C(=N)c2ccc(N(C)C)cc2)cc1
2.4 µM (active) and inactive: [16]
active: [2] 30.3 µM and 26.3 µM | [6] 30.3 µM and 20.9 µM | [15] 17.8 µM and 23.4 µM
not listed: [3] | [8] | [10] | [14] | [19] | [20]
inactive: all other assays above

CC1=C(/C=C/C(C)=C/C=C/C(C)=C/CO)C(C)(C)CCC1
inactive and 64.4 µM (active): [1]
not listed: [3] | [6] | [8] | [20]
inactive: all other assays above

CN(C)c1cccc(O)c1
not listed: [5] | [8] | [20]
inactive: all other assays above

CCCCCC/C=C/CCCCCCCC(=O)O
not listed: [3] | [6] | [8] | [20]
inactive: all other assays above

COC(=O)c1ccc(C(=O)OC)cc1
19.6 µM (active) and inactive: [4]
7.08 µM (active) and inactive: [15]
9.82 µM (active) and inactive: [16]
17.5 µM (active) and inactive: [10]
not listed: [3] | [6] | [7] | [8] | [9] | [20]
inactive: all other assays above

Oc1ccc2ccccc2c1N=Nc1ccccc1
active: [2] 21.7 µM and 27.3 µM | [8] 24.3 µM | [15] 27.3 µM and 30.6 µM
not listed: [3] | [6] | [20]
inactive: all other assays above

Cn1c([N+](=O)[O-])cnc1COC(N)=O
not listed: [3] | [13] | [14] | [17] | [18] | [19] | [20]
inactive: all other assays above

CC1=C(CC(=O)O)c2cc(F)ccc2/C1=C\c1ccc(S(C)=O)cc1 (stereo unspecified)
not listed: [5] | [13] | [14] | [19] | [20]
inactive: all other assays above

Cc1cc(Cc2ccc(N)c(C)c2)ccc1N
not listed: [3] | [5] | [8] | [17] | [18] | [20]
inactive: all other assays above

Nc1cc(-c2ccncc2)c[nH]c1=O
not listed: [3] | [18]
inactive: all other assays above

O=S(=O)(O)c1cc(S(=O)(=O)O)c2c(N=Nc3ccccc3)c(O)ccc2c1
active: [2] 30.8 µM and 54.5 µM | [15] 39.8 µM and 54.5 µM
not listed: [3] | [6] | [19] | [20]
inactive: all other assays above

OCC#CCO
not listed: [3] | [5] | [8] | [20]
inactive: all other assays above
